# Assay outcomes deposited in PubChem by National Center for Advancing Translational Sciences (NCATS).
# ELG1 genotoxic – induces genotoxicity in HEK293T cells with luciferase-tagged ELG1; HEK293T ELG1-luciferase reporter, luminescence, 16 h; Potency, µM (highest dose often 46 µM), inactives show at the top dose activity change, positive = activation, hits mostly activators; 1.3% of 330,000 active; AID 504466; note: % of control where 0% means no effect; nearly all actives have a fitted effect of over 60% in size
#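 After overnight (16 hr) compound treatment at 37 °C, ELG1-luciferase HEK293T cells were lysed with ONE-Glo; luminescence quantified 30 min later at room temperature.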
# ELG1 DNA repair – ELG1-dependent DNA repair inhibition | 2.3% of 330,000 active | AID 504467 | Potency, µM (titrated, usually from 46.1 µM), inactives show top-dose activity change, negative = inhibition, usual class: inhibitors | HEK293T ELG1-luciferase reporter, luminescence, 16 h; DNA damage induced by 5-fluorouridine; note: % is set by controls: 0 for no effect and ±100 for the full control effect; nearly all actives have a fitted effect of over 55% in size
#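 In this reporter screen, reduction of luminescence relative to DMSO vehicle indicated activity. Compounds and 5-fluorouridine were added together to 2,000 cells per well, incubated for 16 hr at 37 °C, then developed with ONE-Glo.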
# SMN2 splice enh – enhancers of SMN2 splice variant expression; HEK293 SMN2-luciferase splicing reporter, luminescence, 30-36 h; Potency, µM (top dose mostly 46.1 µM), for inactives: at the top dose activity change, positive = activation, most hits filed as activators; 2.8% of 210,000 active; note: % of control where 0% means no effect; nearly all actives have a fitted effect of over 55% in size
#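 HEK293 cells carry an SMN2 […]–luciferase reporter in which exon 7 inclusion puts luciferase in frame. Cells were plated 10-12 h before compound addition, then incubated 30-36 h at 37C. ONE-Glo luminescence was read; sodium butyrate at 4.5 mM final served as control.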
# NPC1 prom act – NPC1 promoter activation; Huh7 NPC1 promoter luciferase reporter, 24 h; Potency, µM (highest dose often 9.22 µM), for the others: top-dose activation, usual class: activators; 2.4% of 320,000 active; AID 485313; note: % of control where 0% means no effect; nearly all actives have a fitted effect of over 60% in size
#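 NPC1 promoter–luciferase Huh7 cells; 24 h compound; luminescence.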
# FLuc modulator – firefly luciferase modulation, counter-screen for miR-21 project; P08659; purified FLuc, Km substrates, luminescence inhibition; Potency, µM (titrated, usually from 57.5 µM), for the others: at the top dose activity change, negative = inhibition, most hits filed as inhibitors; 6.9% of 360,000 active;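 note: plate controls were vehicle for no effect and reference inhibitor for full effect; nearly all actives have a fitted effect of over 55% in size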
# Target sequence (P08659 whole entry, looked up): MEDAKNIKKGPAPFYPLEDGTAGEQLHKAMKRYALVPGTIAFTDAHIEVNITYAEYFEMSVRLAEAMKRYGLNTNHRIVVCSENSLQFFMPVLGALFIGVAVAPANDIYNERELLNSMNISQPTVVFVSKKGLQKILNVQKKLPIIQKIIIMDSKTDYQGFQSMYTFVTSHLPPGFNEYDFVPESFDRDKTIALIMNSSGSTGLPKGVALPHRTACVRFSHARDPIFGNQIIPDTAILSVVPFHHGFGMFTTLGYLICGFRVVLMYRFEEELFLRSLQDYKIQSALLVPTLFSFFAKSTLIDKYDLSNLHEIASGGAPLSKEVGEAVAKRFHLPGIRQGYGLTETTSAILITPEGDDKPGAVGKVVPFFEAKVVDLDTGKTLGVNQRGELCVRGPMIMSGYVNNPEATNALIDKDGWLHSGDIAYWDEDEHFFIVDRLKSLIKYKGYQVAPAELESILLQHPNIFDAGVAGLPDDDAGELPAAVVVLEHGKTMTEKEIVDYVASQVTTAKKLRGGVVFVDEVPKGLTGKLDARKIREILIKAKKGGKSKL
#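 Purified P. pyralis luciferase, 10 nM final, with Km-level 10 uM D-luciferin and 10 uM ATP in 50 mM Tris acetate pH 7.5, 10 mM Mg acetate, 0.01% Tween-20, 0.05% BSA; 6-point qHTS titration about 60 µM downward; luminescence read.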
# Rab9 promoter act – Rab9 promoter activation | Huh7 Rab9 promoter-luciferase reporter, luminescence, 24 h | Potency, µM (titrated, usually from 9.22 µM), for the others: at the highest dose activation, negative = inhibition, hits mostly activators | 2.8% of 320,000 active; note: % of control where 0% means no effect; nearly all actives have a fitted effect of over 60% in size
#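 Huh7 cells stably carrying a Rab9 promoter-luciferase reporter, 1500 cells per well in OP-MEM I with 10% FBS, treated with compound 24 hours at 37C. Luciferase activity read by luminescence after 10 minutes with Amplite reagent.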
# The depositor's hits bear a star; ? = inconclusive; / = no result shown; [ ] = remark or other dose. Only some compounds are listed: those with a hit (about 9.2% of all), similar ones and a draw of the others. Calls come from the whole dose curve; as a rule, active = well fitted curve in the direction sought with a large enough effect; inconclusive = small, poorly fitted or top-dose-only effect, or another doubt; inactive = no such curve, though single readings can be large; an effect the other way counts as inactive or inconclusive. Potency is the fitted concentration of half-maximal effect.
SMILES,ELG1 genotoxic,ELG1 DNA repair,SMN2 splice enh,NPC1 prom act,FLuc modulator,Rab9 promoter act
Cc1cc(Cl)ccc1OCC(=O)N(Cc1ccco1)Cc1ccco1,/,/,-6%,/,?,/
O=C(OCc1nnc(-c2ccc(Br)cc2)o1)c1ccco1,1%,7%,/,-3%,21µM*,0%
Cc1ccnc2nc(C(=O)Nc3ccc4c(c3)OCO4)nn12,2.6µM*,?,11µM*,1.8µM*,11µM*,1.6µM*
COC(=O)c1ccc(OC)c(CN2CCCN(Cc3ccc(F)cc3)S2(=O)=O)c1,-8%,13µM*,/,4%,1%,-8%
CCCn1c(C)cc(=O)c2cc(NC(=O)c3ccccn3)ccc21,-5%,16µM*,-12%,1%,-1%,4%
COc1ccc(-n2cc(-c3ccccc3)nc2SC)cc1,?,?,20µM*,?,13µM*,?
O=C(Nc1cccc(C(=O)NC2CC2)c1)c1ccc(Cl)c(S(=O)(=O)N2CCOCC2)c1,-4%,13µM*,/,0%,-12%,1%
COc1ccc(C(=O)NCC(=O)OCCCOC(=O)CNC(=O)c2ccc(OC)c(OC)c2)cc1OC,5%,-3%,/,-2%,-1%,-1%
CC(C)(C)OC(=O)CNC(=O)c1nc[nH]c1C(=O)NCc1ccc(CNC(=O)OC(C)(C)C)cc1,-10%,?,/,1%,-1%,0%
O=C(CCSCc1cccc(Cl)c1)N1CCN(c2ccc(Cl)cc2)CC1,/,/,/,/,3%,/
O=C1/C(=C/c2ccc([N+](=O)[O-])cc2)C=C(c2ccccc2)N1c1ccccc1,3%,0%,/,2%,0%,1%
N#Cc1ccccc1S(=O)(=O)N1CCN(c2nc(-c3cccnc3)nc3ccccc23)CC1,-6%,?,/,-3%,-1%,-9%
CCOc1ccccc1CNCc1ccc(F)cc1,-5%,13%,0%,0%,2%,1%
COc1ccc(NC(=O)COC(=O)C2CC3C=CC2C3)cc1 (stereo not given),5%,?,-1%,4%,17µM*,3%
Cc1cccc(C)c1NC(=O)CSc1n[nH]c(=O)n1C1CC1,-2%,0%,/,/,/,/
COc1cccc(C(=O)Nc2ccc(NC(=O)C3CC3)nc2)c1,3%,16%,/,-2%,-2%,3%
O=C(Nc1cccc([N+](=O)[O-])c1)NC1CCCCCCC1,-11%,?,/,2.8µM*,12µM*,2.5µM*
COc1ccc(C(=O)Nc2ccc(O)cc2C(=O)O)cc1,-2%,6%,-6%,-4%,11µM*,3%
COC(=O)c1ccc(NC(=O)CCN2C(=O)C3CC=CCC3C2=O)cc1 (stereo not given),-2%,?,/,0%,-3%,12%
O=C(NC(=S)Nc1ccccc1N1CCOCC1)c1sc2ccccc2c1Cl,-2%,15%,-35%,-1%,4%,-5%
C(=C\c1nccc2c1[nH]c1ccccc12)/c1ccccc1,-5%,?,/,?,7.6µM*,?
CCN(C(=O)CC(C)C)c1nnc(Cn2nnc3ccccc32)s1,-1%,8.2µM*,-53%,-11%,-10%,-12%
CC1=C(C(=O)Nc2cc(C(=O)N3CCN(c4cccc(C)c4C)CC3)ccc2C)SCCO1,-17%,18µM*,/,-7%,2%,-2%
CCOC(=O)c1ccc(NC(=O)Nc2ccc(F)cc2)cc1,10%,?,4%,20%,11µM*,18%
CCOc1ccc(S(=O)(=O)N2CCN(C(=O)c3oc4ccc(OC)cc4c3C)CC2)cc1,-7%,21µM*,/,-1%,11%,-7%
SMILES,ELG1 genotoxic,ELG1 DNA repair,SMN2 splice enh,NPC1 prom act,FLuc modulator,Rab9 promoter act
CCOC(=O)c1sc(=N)n(-c2ccc(OC)cc2)c1C,?,?,14%,30%,19µM*,26%
COc1ccc(-n2nc(C(=O)NCc3ccc(F)cc3Cl)c3c4ccccc4n(C)c3c2=O)cc1Cl,/,/,10%,/,-1%,/
Cc1cccc(N=N/C(=C\O)C(=O)c2cccs2)c1,-3%,21µM*,-43%,11%,?,15%
c1ccc(Nc2c(-c3c[nH]c4ccccc34)nc3ccccn23)cc1,/,/,16µM*,/,?,/
O=C(OCCN1CCOCC1)c1ccc(O)cc1,-1%,-16%,/,1%,-5%,8%
COc1ccccc1N/C=C(\C#N)c1nc2ccccc2[nH]1,9%,?,/,-16%,3.4µM*,-28%
Clc1ccc2nc(N3CCCCC3)sc2c1,?,?,11µM*,1.4µM*,2.7µM*,2.5µM*
COc1cc(-c2noc(CCCC(=O)Nc3cccnc3)n2)cc(OC)c1OC,1%,-17%,/,-2%,-1%,0%
CCn1c(SCC#N)nc2ccccc2c1=O,4%,4%,/,-2%,7%,?
O=c1[nH]c(=O)n(C2OC(CO)C(O)C2O)cc1Br (stereo not given),-2%,-4%,/,1%,0%,1%
CC(=O)c1ccc(NS(=O)(=O)c2ccc3c(c2)CCC(=O)N3)cc1,-4%,14%,/,0%,7%,1%
O=C(CN1CCCC1)Nc1ccccc1C(=O)c1ccccc1,2%,36%,/,1%,1%,-5%
CCOC(=O)C1CCN(C(=O)COC(=O)Cc2ccc(Cl)cc2)CC1,-4%,0%,/,-4%,-1%,-4%
Oc1ccccc1C=Nc1ccccc1-c1nc2ccccc2[nH]1,?,?,32µM*,?,?,?
COc1ccc(Cl)cc1NC(=O)c1cc(-c2cc(C)ccc2O)n[nH]1,-3%,-11%,/,-2%,-14%,-4%
O=C(Nc1ccc(Cl)cc1)C1CCCN(C2=NS(=O)(=O)c3ccccc32)C1 (stereo not given),0%,-11%,/,-1%,/,-8%
CCOc1ccc(CCNC(=O)Cc2ccc(NC(=O)C3=C(C)OCCS3)cc2)cc1,7%,?,/,?,4.3µM*,?
CCOC(=O)C1C(C(=O)OC)=C(C2=CCCCC2)c2ccccc2N1S(=O)(=O)C(F)(F)F (stereo not given),-7%,18µM*,/,/,/,/
O=C(NCCO)c1nc2ccccc2s1,9%,?,0%,3%,?,1%
COc1cccc(/C=C/c2nc(C#N)c(N3CCC(C(N)=O)CC3)o2)c1,/,/,14%,/,0%,/
CCOc1ccc(NC(=O)Cn2cc(C(=O)c3ccccc3)c(=O)c3cc4c(cc32)OCCO4)cc1,/,/,-17%,/,-2%,/
